The text below walks through data of publication PMC7819943, “Rice protein-binding microarrays: a tool to detect cis-acting elements near promoter regions in rice”.

Whole data set: some 35,000 sequences, median “fluorescence intensity (a.u.)” near 10,000, cut for the highest 2% near 52,000. Only a selection was taken, and the highest values are over-represented in it overall.

The assay has as its target T1, OsWOX13 (Oryza sativa, UniProt Q5QMM3 1-267).
T1 sequence: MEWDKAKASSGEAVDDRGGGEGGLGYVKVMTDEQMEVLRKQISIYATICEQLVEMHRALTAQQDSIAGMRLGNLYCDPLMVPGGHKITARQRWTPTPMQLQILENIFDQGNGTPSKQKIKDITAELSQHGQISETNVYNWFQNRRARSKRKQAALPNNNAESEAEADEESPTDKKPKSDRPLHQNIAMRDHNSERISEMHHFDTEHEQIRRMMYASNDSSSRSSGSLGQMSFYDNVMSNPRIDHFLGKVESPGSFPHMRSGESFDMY
Kind of assay: protein-binding microarray (RPBM); PBS, 2% BSA, 51.3 ng/ul salmon testes DNA, 50 uM zinc acetate, 200 nM TF, 25 C, 1 h; high values mean tight binding. As to conditions: protein: recombinant; tags: N-terminal polyhistidine and DsRed monomer fusion (pET32a); label: CyDye5-dUTP incorporated in the synthesized complementary strand; 3' TTTTT single-stranded linker to array surface; dsDNA, one strand shown. The procedure, abridged: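 A custom Agilent array was converted to double-stranded form by primer extension with Cy5-dUTP and blocked with 2% BSA. Protein at 200 nM in PBS with 2% BSA, salmon testes DNA and 50 µM zinc acetate was applied for 1 h at 25 °C, followed by washing. The proteins were polyhistidine–DsRed N-terminal fusions of transcription factors, expressed in E. coli BL21-CodonPlus and Ni–NTA-purified. The binding signal is per-feature fluorescence intensity (arbitrary units) from an Axon 4000B scanner.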
“TTTCTGATTTACGTGGCTTGTGAGTAGGGCGCCTCCTCATCGGAGTCACCTAGTGCAG”: the binding signal was 8000 fluorescence intensity (a.u.).
For the sequence “GTTGATTAGCATATATTATTGGTTGCATGTTAGGCTTCCACGGAGTCACCTAGTGCAG”, the binding signal is 54700 fluorescence intensity (a.u.).
The same measure for “TAGAAGATAGATTGATTGATTGATATATACTATCTCTATACGGAGTCACCTAGTGCAG”: 52600 fluorescence intensity (a.u.); for “CATACATATGTAATTTACTTCGATTCGATTAAATTGGCAGCGGAGTCACCTAGTGCAG”: 7090 fluorescence intensity (a.u.).
The same measure for “TCGATTGACTGCATCTTTTCCTGAAAGTGAACATGCAGTGCGGAGTCACCTAGTGCAG”: 32500 fluorescence intensity (a.u.).
The result for “CCAGATTGATGGCTATCATCAGGCCATGCTGTTCTCGTCTCGGAGTCACCTAGTGCAG” reads 59800 fluorescence intensity (a.u.); that for “CACCAATCACATTAATATGATAATTCATTCACCTACCTCGCGGAGTCACCTAGTGCAG”, 39700 fluorescence intensity (a.u.); that for “AAATTGTATTCCTAATTGGACTCTCTTTTCCTTTTCTAATCGGAGTCACCTAGTGCAG”, 3430 fluorescence intensity (a.u.).
As for “TTCTCTAATTGGTAATTCATGATTAATCACTCCTACTTTACGGAGTCACCTAGTGCAG”, the binding signal is 48000 fluorescence intensity (a.u.).
The same measure for “CAAATTAACTGGAAATTTTGAAGCATCCATGTTCTGTGAGCGGAGTCACCTAGTGCAG”: 46600 fluorescence intensity (a.u.); for “ATAAAATAAATGATAATTACATAAATTTCTTTAAATAAGACGGAGTCACCTAGTGCAG”: 10900 fluorescence intensity (a.u.).
The same measure for “TAAATTGACATGATTAATTGAAACCACGCCATTCAGCAATCGGAGTCACCTAGTGCAG”: 65500 fluorescence intensity (a.u.); for “TTATTTGTGGCTTGAAGATTGACAGCTTTTGTTGATTGCTCGGAGTCACCTAGTGCAG”: 9340 fluorescence intensity (a.u.).
The same measure for “CATATCCCATTTGCCAATCACACCCTGAGAGTATGTATATCGGAGTCACCTAGTGCAG”: 6560 fluorescence intensity (a.u.); for “GAAATAAATTTTGGATTGGCTATGTTAATATGATATGACCCGGAGTCACCTAGTGCAG”: 25900 fluorescence intensity (a.u.).
As to “AATATCCCATGATTGACTAGCTAGATGAATCCATATGGGTCGGAGTCACCTAGTGCAG”, the binding signal was 36500 fluorescence intensity (a.u.).
“ATAAATGATTGGAGGATTTGTTGTGACTTTTCCACAATGTCGGAGTCACCTAGTGCAG”: the binding signal is 58200 fluorescence intensity (a.u.).
The same measure for “TTAACAATATTTTAATGATTGCTCTTGTGCTTAGAAAATTCGGAGTCACCTAGTGCAG”: 5300 fluorescence intensity (a.u.).
The result for “CGATTGATTGATTCTTGGTGCTCACTATCTCTAAATTGATCGGAGTCACCTAGTGCAG” reads 59600 fluorescence intensity (a.u.).
Take “TTTTACTATAACGTTTGATCATTTGTGTTATTTAAATTTTCGGAGTCACCTAGTGCAG”: the binding signal is 4170 fluorescence intensity (a.u.).
As for “GATTGATTTGATTGATTGCTTGATTGGTTAATTGGTTGATCGGAGTCACCTAGTGCAG”, the binding signal is 51600 fluorescence intensity (a.u.).
The same measure for “AGCCTAATTAATTCGTCATTAGCATATGTGGGTTATTATACGGAGTCACCTAGTGCAG”: 27800 fluorescence intensity (a.u.); for “ATGATTAATTATTATTTTAGTGATATGCGATATACTCGTGCGGAGTCACCTAGTGCAG”: 65000 fluorescence intensity (a.u.).
With “CGGTTAGATTACATTGGTACCTCATGATATCTCGTACCTCCGGAGTCACCTAGTGCAG”, the binding signal was 4680 fluorescence intensity (a.u.).
Consider “AATCTTTTCTTAATTCTATAATTATCCTTAACGAATTAGTCGGAGTCACCTAGTGCAG”, for which the binding signal was 4150 fluorescence intensity (a.u.).
The same measure for “TTATTTGTTTTGTTTGTGATTTGCTTTATTATCAAAAGTACGGAGTCACCTAGTGCAG”: 4600 fluorescence intensity (a.u.); for “TTCGTTCATCATCAATCAAAACATGGGACTATAAGGATTTCGGAGTCACCTAGTGCAG”: 7300 fluorescence intensity (a.u.).
The result for “CGCGTTGATTAATTAGTCAGTTCGTTAACAACCTCGACTACGGAGTCACCTAGTGCAG” reads 53000 fluorescence intensity (a.u.); that for “AGTAATTATTAATTATTTTCCTATCATTTGATTTATTGTTCGGAGTCACCTAGTGCAG”, 35700 fluorescence intensity (a.u.).
For the sequence “GTAACGGGATGATTGAAGCTACAACGAGAATGGCAACGTCCGGAGTCACCTAGTGCAG”, the binding signal was 22200 fluorescence intensity (a.u.).
The same measure for “ACTTAATTATTGTTATGATTCATTCATGCATAAAGCGGTGCGGAGTCACCTAGTGCAG”: 55700 fluorescence intensity (a.u.); for “CGGATTGATCGACGGCGAAGAATGAAGCTCACCAGAATTTCGGAGTCACCTAGTGCAG”: 5290 fluorescence intensity (a.u.); for “TTATTACAATTTAATTATATTTTAATTATTCTAAAAGCTTCGGAGTCACCTAGTGCAG”: 20200 fluorescence intensity (a.u.).
The same measure for “AATATTAGTATTAATTGATAAAAGTTCGTCACGCGAGTTACGGAGTCACCTAGTGCAG”: 18200 fluorescence intensity (a.u.).
The same measure for “GCTCCTAACCAATCAGCGCACCCATCGTCCCAAAATCCCCCGGAGTCACCTAGTGCAG”: 8480 fluorescence intensity (a.u.); for “AATTAACAATTTACCAAATTATTAGTTATCAACACTAATTCGGAGTCACCTAGTGCAG”: 11300 fluorescence intensity (a.u.).
With “GGTAATTGATTATGCACCTGATCTAGATACATGTACAGCTCGGAGTCACCTAGTGCAG”, the binding signal was 61800 fluorescence intensity (a.u.).
As for “GTTGATGATGTGGCTTCTTGCTTGTCTTGCTTTATAGGAGCGGAGTCACCTAGTGCAG”, the binding signal was 5720 fluorescence intensity (a.u.).
The result for “AGTTAATGAAATAATGCCAGCCTGCTGTCTTCTGATTATCCGGAGTCACCTAGTGCAG” reads 6010 fluorescence intensity (a.u.).
On to “TGTAATTGATAAATATAAATTTACTTTAGGCATGTTTGATCGGAGTCACCTAGTGCAG”, for which the binding signal is 55700 fluorescence intensity (a.u.).
The result for “CATCATCTCTAATTTTAATCAAAATATAAACTTTGCAGTGCGGAGTCACCTAGTGCAG” reads 9140 fluorescence intensity (a.u.).
The same measure for “GGATTTGATTGGATAAGCCGCTCGTAAGGACACCGTGCCTCGGAGTCACCTAGTGCAG”: 52300 fluorescence intensity (a.u.); for “ATTGTATCTAATTATTGGCAACATGGAAATTAATCTCTTGCGGAGTCACCTAGTGCAG”: 9160 fluorescence intensity (a.u.).
